# Data: PubChem BioAssay (Tox21)
# Inconclusive results are not listed. A number with no mark means an inactive call. Active and inactive are the calls of the source. Calls come from the whole dose curve.
# Assay: p53 small molecule agonists, cell-based qHTS assay: qHTS cell viability counter screen (AID 1963581); note: nearly all actives have a fitted effect of over 45% in size
# Settings: p53RE-bla HCT-116 viability, ATP luminescence, 16 h; series mostly up to 66 µM; activity change, negative = cytotoxicity: at the top concentration
# Description: National Center for Advancing Translational Sciences [NCATS]
# Division of Preclinical Innovation [DPI]
# U.S. Environmental Protection Agency [EPA]
# National Institutes of Environmental Health Sciences [NIEHS]
# National Toxicology Program [NTP]
# U.S. Food and Drug Administration [FDA]
# p53, a tumor suppressor protein, is activated following cellular insult, including DNA damage and other cellular stresses. The activation of p53 regulates cell fate by inducing DNA repair, cell cycle arrest, apoptosis, or cellular senescence. The activation of p53, therefore, is a good indicator of DNA damage and other cellular stresses. The CellSensor p53RE-bla HCT-116 cell line (Invitrogen) contains a stably integrated beta-lactamase reporter gene under control of the p53 response elements. The activation of the reporter gene under culture conditions can be detected by fluorescence intensity. This cell line was used to screen the Tox21 compound library in a 1536-well plate format and to identify agonists that activate the p53 signaling pathway. The cytotoxicity of the Tox21 compound library against the p53 RE-bla HCT-116 cell line was tested in parallel by measuring the intra cellular ATP content in the same wells.
# Tox21 Assay Protocol Summary:
# The p53RE-bla cells were dispensed at 4,000 cells/5 ul/well in 1536-well black wall/clear bottom plates using a Multidrop dispenser. After the assay plates were incubated at a 37 C/5% CO2 incubator for 5 hours, 23 nL of compounds dissolved in DMSO, positive controls or DMSO only was transferred to the assay plate by a pin tool. The plates were incubated at 37 C for 16 hours. After 1 uL of LiveBLAzerTM B/G FRET substrate was added using a Flying Reagent Dispenser, the plates were incubated at room temperature for 2 hours, and fluorescence intensity was measured by an Envision plate reader. For cell viability readout that measures cytotoxicity, 4 ul/well of CellTiter-Glo reagent was added into the assay plates using a Flying Reagent Dispenser. After 30 min incubation at room temperature, the luminescence intensity in the plates was measured using a ViewLux plate reader.
# % is set by controls: 0 for no effect and ±100 for the full control effect; potency is the fitted concentration of half-maximal effect.
Compound,"activity change, negative = cytotoxicity",Potency
CS(=O)(=O)CCNCc1ccc(-c2ccc3ncnc(Nc4ccc(OCc5cccc(F)c5)c(Cl)c4)c3c2)o1,-24% [at 30.3 µM],–
Cc1cc([N+](=O)[O-])ccc1N,0%,–
Cc1ccccc1N=C(N)Nc1ccccc1C,-2.2%,–
CCCCCC(C)O (stereo not given),1.67%,–
C=CC(C)=CCC=C(C)C,0.2%,–
O=C(Oc1cccc2cccnc12)c1ccccc1,-1.52% [at 30.3 µM],–
O=C1OC(=O)c2cc(-c3ccc4c(c3)C(=O)OC4=O)ccc21,0.878%,–
N[C@@H](CCC(=O)O)C(=O)O,-16.5%,–
C[C@@H](N)C(=O)O,2.1% [at 30.3 µM],–
O=C(Nc1ncc([N+](=O)[O-])s1)c1cccs1,-29.8% [at 30.3 µM],–
Cn1cnc2c(=O)[nH]c(N)nc21,-2.69%,–
O=Cc1ccc(Cl)c([N+](=O)[O-])c1,-5.16%,–
CCN(CC)c1ccc(C(=C2C=CC(=[N+](CC)CC)C=C2)c2cc(S(=O)(=O)O)ccc2S(=O)(=O)[O-])cc1,–,17.8 µM (active)
NC(CSCC(=O)O)C(=O)O (stereo not given),12.8% [at 30.3 µM],–
CC(C)Cc1ccc(CC(=O)O)cc1,13.5% [at 30.3 µM],–
C/C=C/C(=O)C1=C(C)CCCC1(C)C,0.37%,–
C=C(C)C(=O)OCCOC(=O)CC(C)=O,1.39%,–
CCCCO,0%,–
OCCc1ccncc1,-1.38%,–
CC(=O)c1c(C)c([N+](=O)[O-])c(C(C)(C)C)c([N+](=O)[O-])c1C,-9.4%,–

Compound,"activity change, negative = cytotoxicity",Potency
CCN1/C(=C/C=C/c2sc3ccccc3[n+]2CC)Sc2ccccc21,1.06% [at 13.5 µM],–
CC(C(=O)O)c1ccc(C(=O)c2cccs2)cc1 (stereo not given),6.86% [at 30.3 µM],–
CCCCCCCCCCC1CO1 (stereo not given),8.1%,–
CC(C)OC(=O)CCC(=O)OC(C)C,7.39%,–
C[n+]1c2cc(N)ccc2cc2ccc(N)cc21 (tested in a mixture with another compound),-0.931% [at 30.3 µM],–
Cc1ccccc1N=C(N)N=C(N)N,-1.27%,–
COc1nc(C)nc(N)n1,-9.16%,–
CCOC(=O)/C=C(C)/C=C/C=C(C)/C=C/c1c(C)cc(OC)c(C)c1C,-17% [at 30.3 µM],–
C[C@@H]1C[C@H]2[C@@H]3C[C@H](F)C4=CC(=O)C=C[C@]4(C)[C@@]3(F)[C@@H](O)C[C@]2(C)[C@@]1(O)C(=O)CO,11.1% [at 30.3 µM],–
C[C@]12CCC(=O)C=C1CC[C@H]1[C@@H]3CC[C@](O)(C(=O)CO)[C@@]3(C)C[C@H](O)[C@@]12F,-3.16% [at 30.3 µM],–
O=C(O)c1nc(Cl)c(Cl)c(Cl)c1Cl,-0.21%,–
CN1CCN(C2=Nc3cc(Cl)ccc3Nc3ccccc32)CC1,20.5% [at 30.3 µM],–
CCCCCCCCCCCCCCCC(=O)OCC,1.34%,–
COC(=O)CC(C)CCC=C(C)C (stereo not given),-2%,–
Cc1cc(C(=C2C=CC(=Nc3ccc(S(=O)(=O)O)cc3S(=O)(=O)O)C=C2)c2ccc(Nc3ccc(S(=O)(=O)O)cc3)cc2)ccc1N,-11.3% [at 30.3 µM],–
CC1=C(Br)C(=O)C(Br)=C/C1=C(/c1ccccc1S(=O)(=O)O)c1cc(Br)c(O)c(Br)c1C,-15.5% [at 30.3 µM],–
C/C=C/C=N/NC(=O)c1ccncc1,16.5% [at 30.3 µM],–
C=CCCCCCCC=C,4.78%,–
FC1(F)C(F)(F)C(F)(F)C2(F)C(F)(F)C(F)(F)C(F)(F)C(F)(F)C2(F)C1(F)F (stereo not given),1.1% [at 30.3 µM],–
CC/C=C\CCCCCCCCCCOC(C)=O,2.83%,–
